Source: paper PMC12136788
Numbering of substitutions follows the chain as printed. In all, about 24,000 sequences were measured (“enrichment r”: median about 0.99, highest 2% from about 3.7 on). What follows is part of a selection rich in the highest values, with near analogues and random picks from the rest.

T1: UNK ZnF1-3 (human, UniProt Q9C0B0 31-174)
T1 sequence: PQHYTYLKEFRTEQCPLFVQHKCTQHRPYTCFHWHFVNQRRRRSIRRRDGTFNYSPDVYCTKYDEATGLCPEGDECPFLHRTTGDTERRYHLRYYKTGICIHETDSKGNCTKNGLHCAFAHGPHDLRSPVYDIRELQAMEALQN

B1: chr19:16452684:16452685:+_ENSMUSG00000024639_ENSMUST00000025541|perfect_dup|FALSE|FALSE (ssRNA)
RNA: GGGAGUUCUACAGUCCGACGAUCGUUUAAGAACAGAAUCACAGAGGAGUUCUGGAACCAGGGGUAGGUGAUAAUUGUUCUAAAGAGUGCUUUGCUCUCCUCCAUGCGGUUCUCAUUGUCUGACUCCACAAGAACUUGAUCAUACAACAGAGGAUUGAGCAUCA
B2: chr5:128448638:128448639:+_ENSG00000066583_ENST00000173527|hu_mus|hu_hu_hu_mus_False|98_98 (ssRNA)
RNA: GGGAGUUCUACAGUCCGACGAUCGGCACUCGCCUUAAUUAGAUUCUGAAUUUCCUUGAACUUCGGGUGGUCUUUGUCAGCCACCAGCUGUAGGAGGACAGCCUCACUAGUGGUCACGAUGAUCCCAGUGCGGGCAAGACGCUCCAACAGAGGAUUGAGCAUCA
B3: chr17:57737884:57737885:+_ENSG00000141367_ENST00000269122|hu_mus|motif|central (ssRNA)
RNA: GGGAGUUCUACAGUCCGACGAUCGUUUCCCUGGGCGAAGAGAGCAUUAAAUUUCCGGGCAAAGAGUUCUUCAGCACCAGCGGAGUUGUUCCGCACAGCCAUUCUCAGAGCCAAGUCAGGAUUUUGUAGGACAUUGGUGAUAUACAACAGAGGAUUGAGCAUCA
B4: chr3:101400026:101400027:-_ENSG00000114391_ENST00000394077|hu_mus|FALSE|FALSE (ssRNA)
RNA: GGGAGUUCUACAGUCCGACGAUCCUACCACACUAGCGUUUCCCACCAACUCUGGGGGCAGAGACCUUCACAGGCUUCACAAUCUUUUGUUUAGGUGCUGCCUUUGUGGGGGCCUUGGCAGCAGCCAUUGCUGUCUUCUUUGAUCAACAGAGGAUUGAGCAUCA
B5: chr2:48026839:48026840:+_ENSG00000116062_ENST00000540021|hu_hu|hu_hu_hu_mus_False|18_58 (ssRNA)
RNA: GGGAGUUCUACAGUCCGACGAUCAUAGUGAGCCACUAGCGUCCUAAAUCUGGAACAGUGGCGGUCAUCCGAAAACUGACCUAUGAAAAACUUGCCCAGUGAAGUGUCCACAAAGCACACACCAUAUACACGAGUGUGACCAGACAACAGAGGAUUGAGCAUCA
B6: chr7:108213676:108213677:+_ENSG00000128590_ENST00000249356|hu_hu|FALSE|FALSE (ssRNA)
RNA: GGGAGUUCUACAGUCCGACGAUCUCCAUGAAAUCUAUUUUCAGUCUGUACUGUAUGCUGAUUGGUAGAGUCAAAACCACUAAAAGAAAACAUUUUCUCCAUAUCUUCAAACAUGUCAUCAAAUAAUCCACCUCCAAAAGAAAACAACAGAGGAUUGAGCAUCA
B7: chr1:182620099:182620100:+_ENSMUSG00000058729_ENSMUST00000085803|mus_mus|motif|central (ssRNA)
RNA: GGGAGUUCUACAGUCCGACGAUCAACAACAAAGCUUUUAUAAAUUAUGAUAAAUUAAAAUAUUUAUUAUUAUAAUUGAUCGGUAGAACCAUGUCCCACUGUCAGUAUAUGAAACAUACACUUAAGUCCGUGUUUCCCAUCUGUCAACAGAGGAUUGAGCAUCA
B8: chr15:91426070:91426071:+_ENSG00000140564_ENST00000268171|hu_mus|FALSE|FALSE (ssRNA)
RNA: GGGAGUUCUACAGUCCGACGAUCGGCAGCCAUGGGAAGGGCAGGGUGGGUGUGGGCAUGAGAAGGUCAAGGGUCCAGCUGCUACCCCCAUUAAAAAUACAAAAAAAAAAAAAAAAAAGAAUCAGCAUCUAAAGUGAAUAAUCACAACAGAGGAUUGAGCAUCA
B9: 131763144_131763264_1223_3pUTR_ENSMUSG00000079037_ENSMUST00000091288|mouse|control|control (ssRNA)
RNA: GGGAGUUCUACAGUCCGACGAUCUCACCUUGUACUCUGGGUACAAGUCAGGGGAUACACCAGUAUUUAUUCACUAGACCAAAACAAAGCCCCAACUAGCCAGCAGUUAUUUGGUGUUAUAUUCUUAUUGGCCCGGUGUUAGCACAACAGAGGAUUGAGCAUCA
B10: chr2:202488911:202488912:-_ENSG00000155755_ENST00000286196|hu_mus|hu_hu_hu_mus_False|8_98 (ssRNA)
RNA: GGGAGUUCUACAGUCCGACGAUCAUUGAAACAUUUUCAUAAUAUUGCAGUAGCAUUUCAGCAUUAUGUAACAAAAGCUCAAUUGUAAAUACAUGUAUCUUAUAAAAAUACACUUAAAAACACGAGUAAAAAUGGGAGGCGCCACAACAGAGGAUUGAGCAUCA
B11: chr5:67446008:67446009:+_ENSMUSG00000037736_ENSMUST00000038188|mus_mus|FALSE|FALSE (ssRNA)
RNA: GGGAGUUCUACAGUCCGACGAUCGCCCCCAAGGGUAAGUAACACAAAUGUCUCCGGGAAUACAGUAUAUAUUAUCAGACUAGUGUCUUUGCAUUAAAAAAAAAAAAAGUUAUAGUUCAGAGUCAGAACUCGCUGGGGUAUCUACAACAGAGGAUUGAGCAUCA
B12: chr5:67446008:67446009:+_ENSMUSG00000037736_ENSMUST00000038188|mus_mus|motif|central (ssRNA)
RNA: B11 RNA with U80G, A81G
B13: chr5:32794366:32794367:+_ENSMUSG00000014956_ENSMUST00000015100|mus_mus|FALSE|FALSE (ssRNA)
RNA: GGGAGUUCUACAGUCCGACGAUCAGAAGAGAGCCAGCUAUCCAAGGCUUGUCAAAAAGGAUUCUCAUGUUCUGUGAAUCUAAAAACAAACAAACAACAAAAACCCCAAAAAACAAAACCAAUGCAGGUGAGGGUAAUACCAGACAACAGAGGAUUGAGCAUCA
B14: 35171164_35172336_3352_CDS_ENSMUSG00000029104_ENSMUST00000080036|mouse|control|control (ssRNA)
RNA: GGGAGUUCUACAGUCCGACGAUCGGGGGCACUCGCUGCUAGCAAGUUUCCAGCCAAAAUCAAGGCAUCCUGAUGGGCUGAGAGAUCCAGUGGGAACCAAGCUGAUGAAAGCAAGGUGAGAAUCAUGGAGGCCAUCCCAACAGUCAACAGAGGAUUGAGCAUCA
B15: chr4:95690885:95690886:+_ENSMUSG00000028572_ENSMUST00000156910|mus_mus|mus_mus_mus_hu_False|78_88 (ssRNA)
RNA: GGGAGUUCUACAGUCCGACGAUCUUUAGAAAAUGUUAAAUACCAUGAGCAUGCUAAGUAAUUUUAAUAUUUUAUUUUACCAGAAGUCACAGGCAAGCAGACACUACAAGAAUAUAUGAAAAUGAAACUCAACAAUAUAACUGUCAACAGAGGAUUGAGCAUCA
B16: chr10:70744696:70744697:+_ENSG00000165732_ENST00000354185|hu_hu|motif|central (ssRNA)
RNA: GGGAGUUCUACAGUCCGACGAUCUUAAAUUAGAAAAUAUUUUCUUUGUAGAAAAUAGUAAAAAUUAUAACAUUUACCAAGCGGACCCAACAAGUUCAUUUAAACCAAAAAGUAGCUAAAUACAUUAUACAUUUAUAAAUACAGCAACAGAGGAUUGAGCAUCA
B17: chr16:23113652:23113653:+_ENSMUSG00000022884_ENSMUST00000115341|mus_mus|FALSE|FALSE (ssRNA)
RNA: GGGAGUUCUACAGUCCGACGAUCCCACAAGUAUAUUAUUAAAUGAUAGAGAACAUCUAAUACAACCAUUUCUACAUAACUAGUAAAUGAAUUUCUAAGAAAAAAAGAUUUUACAGACCCCAUCUUUUAUACCCACCCCCAACACAACAGAGGAUUGAGCAUCA
B18: chr14:89307221:89307222:+_ENSG00000165533_ENST00000346301|hu_mus|hu_hu_hu_mus_False|18_78 (ssRNA)
RNA: GGGAGUUCUACAGUCCGACGAUCUCCUGUUUGGUUAGUGCCAGGGAGCUUCAAAGACGUUCCAGGGCGUGGGACCUGAGCAAUAGCAUUUUCAUCCAGGAUCAUUUCAGCAAUUCCUUCCUGAUCUACAUCAAUUUCAUCUAUCAACAGAGGAUUGAGCAUCA
B19: chr7:7679991:7679992:-_ENSG00000106399_ENST00000396682|hu_hu|hu_hu_hu_mus_False|68_88 (ssRNA)
RNA: GGGAGUUCUACAGUCCGACGAUCUGGGAUGAAUCUUUUCCAGCUUCCCUACGAAGCACACGGGCCGGUCGAUGAAUUGUGGUAACAUGCUGGCGUUGACGCGCGCUUUGGGGAGCUGCAUUAUGUCCUCCAUGAUUCUGCCGCCAACAGAGGAUUGAGCAUCA
B20: 96788939_96789059_3507_CDS_ENSG00000066739_ENST00000359933|human|control|control (ssRNA)
RNA: GGGAGUUCUACAGUCCGACGAUCACAAACAUCUUUCAAGGAAUGAGCACCUCCUUCCUCUUCCUCCUGGUAGUGACCAUCAUUCUCCUCUUCUUCUUCAGCUGCAAUUCUCUCCAAAAUGGAAUGCAUGGCUGGUGGAUUUAUCAACAGAGGAUUGAGCAUCA
B21: chr9:74900086:74900087:+_ENSMUSG00000007656_ENSMUST00000169492|mus_mus|motif|central (ssRNA)
RNA: GGGAGUUCUACAGUCCGACGAUCUUGUCCCAAGUGAGGAUACCUUGCCUUUAACUUUGCUUCUUCAGCUUUCUCUGGACGGGUUACUUUAUCUUCCAUUUCCUUUUGCUCCUCCGCAGACGCUGCCUCGGGGACUUCCGCGGACAACAGAGGAUUGAGCAUCA
B22: chr3:139236485:139236486:-_ENSG00000114115_ENST00000232219|hu_mus|FALSE|FALSE (ssRNA)
RNA: GGGAGUUCUACAGUCCGACGAUCCUGAAGACCAAGGUUAUCUCCUCGGGCUGUUCGGGCUGCUCAGUGUACUUUCUUAAACACUUGCUUGCAGAUCACACCCUCAGCUCUCAUUUCCAGGUGAAGUUCAUCACCCUCGAUCCACAACAGAGGAUUGAGCAUCA

target: T1, UNK ZnF1-3; assay: nsRBNS (natural sequence RNA bind-n-seq); RBNS binding buffer (assumed for nsRBNS): 25 mM Tris pH 7.5, 150 mM KCl, 3 mM MgCl2, 0.01% Triton X-100, 500 ug/ml BSA, 20 U/ml SUPERase-In, 4 C; UNK is unkempt and MSI1 is Musashi-1; names of the RNAs are library labels; protein concentration not given here; high values mean tight binding

| Binder | binding signal [enrichment R] |
| --- | --- |
| B1 | 0.726 |
| B2 | 0.728 |
| B3 | 2.06 |
| B4 | 0.756 |
| B5 | 1.26 |
| B6 | 1.22 |
| B7 | 7.41 |
| B8 | 19.6 |
| B9 | 0.474 |
| B10 | 0.677 |
| B11 | 5.07 |
| B12 | 3.48 |
| B13 | 1.31 |
| B14 | 1.2 |
| B15 | 3.29 |
| B16 | 3.65 |
| B17 | 3.96 |
| B18 | 0.843 |
| B19 | 0.498 |
| B20 | 1 |
| B21 | 0.353 |
| B22 | 0.756 |
